Results as given in PubChem BioAssay.
Inconclusive results are not listed. Calls of active or inactive are those of the source.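 The calls were made as follows, unless noted: active = percent response above a set limit, the screen-wide mean plus 3 SD (cut at about 130% in these data); inactive = the rest.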

Key:
[1] = yeast TOR pathway RPL19A-GFP modulators, primary screen, cell-based, S. cerevisiae, multiplex flow cytometry (AID 1862; in the data active = percent of DMSO control GFP below about 86%;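 also: lower values mimic rapamycin by blocking the RPL19A rise seen in DMSO cells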); conditions: S. cerevisiae RPL19A-GFP strain, flow cytometry fluorescence, 3 h; at 10 µM; stronger effect = lower value
[2] = modulators of MEP2-GFP levels in yeast, primary screen, S. cerevisiae, multiplex flow cytometry (AID 1867;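 active = GFP response, as percent of the DMSO control, above the screen-wide mean plus 3 SD, about 139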;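 also: median GFP channel fluorescence of barcode-gated MEP2-GFP cells measured by flow cytometry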); conditions: S. cerevisiae MEP2-GFP strain, 3 h, at 10 µM, stronger effect = higher value, 100% means same as DMSO wells
[3] = modulators of CIT2-GFP expression in yeast, primary screen, S. cerevisiae, GFP fusion, multiplex flow cytometry (AID 1870); conditions: 3 h, at 10 µM, stronger effect = higher value;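 also: barcoded CIT2-GFP strain pooled with four other GFP strains with rapamycin as positive control; median GFP fluorescence per well over plate mean of DMSO wells so 100% = DMSO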
[4] = modulators of LAP4-GFP expression in yeast, primary screen, S. cerevisiae, multiplex flow cytometry (AID 1873;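 active = GFP signal, as percent of the solvent control, above the screen mean plus 3 SD, about 149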); conditions: 3 h, at 10 µM, stronger effect = higher value
[5] = modulators of AGP1-GFP expression in yeast TOR pathway, primary screen, cell-based, multiplex flow cytometry, S. cerevisiae (AID 1887;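 active = GFP signal above the screen-wide mean plus 3 SD, that is over about 124.5% of the solvent control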;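 also: AGP1-GFP fusion strain of S. cerevisiae within a five-strain barcoded multiplex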); conditions: 3 h, at 10 µM, stronger effect = higher value
[6] = inhibitors of CD8+ T cell-vesicle binding, pilot screen, LFA-1/ICAM-1 modulator project, MLPCN validation set, flow cytometry (AID 2523;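 active = response below a set limit, under 55% cells CD8-positive and vesicle-bound, and CD8 cells' 90th-percentile brightness under 279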;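 as to vesicle binding response: mean PE anti-B7-1 fluorescence of CD8+ cells relative to row control; 100% = QL9-loaded vesicles with DMSO vehicle in the same plate row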); conditions: 2C mouse CD8+ T cells, at 7 µM, stronger effect = lower value; double positive events: measured here: CD8+/vesicle+ event percentage
[7] = target: Integrin beta-1 (Homo sapiens) + Integrin alpha-4 (Homo sapiens) (UniProt P13612+P05556); assay: inhibition of HUTS-21 binding to VLA-4, pilot screen, VLA-4 allosteric modulator project, U937 cells, HUTS-21 mAb, flow cytometry, validation set (AID 2674;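 active = inhibition above 50%, about 3 SD of the validation set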;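 also: antibody binding induced by the VLA-4 ligand LDV present at three times its Kd; 0% = LDV ligand with antibody and no compound and 100% = antibody without LDV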); conditions: HUTS-21 LIBS mAb binding, at 6.7 µM, stronger effect = higher value, binding induced by LDV ligand
[8] = superoxide lowering in aged yeast cells, pilot screen, validation compound set (AID 2706;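 active = superoxide response below 65% of plate, a cut near 3 SD across the whole screen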;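 also: yeast exposed to compound for one week at 30 degrees C before staining; 100% = mean of all compound wells on the same plate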); conditions: S. cerevisiae aging, superoxide DHE fluorescence; at 10 µM; stronger effect = lower value
[9] = target: Beta-adrenergic receptor kinase 1 (Homo sapiens) (UniProt P25098); assay: GRK2 binders displacing RNA aptamer, biochemical, validation, human GRK2, bead flow cytometry (AID 488806;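 active = aptamer binding inhibition above 30%, about 3 SD of noise from non-fluorescent compounds; inactive = inhibition at or below 30%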); conditions: bead-bound GRK2, FAM-aptamer displacement, at 10 µM, stronger effect = higher value
[10] = target: Beta-2 adrenergic receptor (Homo sapiens) (UniProt P07550); assay: beta2AR agonists driving receptor internalization, pilot screen, cell-based, FAP fluorogen, flow cytometry, validation set (AID 504459;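 active = percent response above 42, roughly 3 SD of non-fluorescent test compounds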;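 also: agonist-driven loss of surface beta2AR via internalization measured by FAP dye flow cytometry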); conditions: Am2.2-beta2AR cells, FAP surface receptor flow cytometry; at 10 µM; stronger effect = higher value
[11] = target: AP-2 complex subunit beta (Homo sapiens) (UniProt P63010); assay: inhibitors of arrestin peptide binding to AP2, pilot screen, biochemical, validation set, GST-AP2 beads, flow cytometry (AID 504541;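 active = inhibition above 54%, about 3 SD of non-fluorescent compounds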;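 also: AP2 carries R879A mutation and is captured from E. coli lysate; bead-bound FITC arrestin peptide fluorescence measuring arrestin peptide binding to AP2; 0% = DMSO wells and 100% = excess unlabeled arrestin peptide control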); conditions: FITC arrestin peptide, at 10 µM, stronger effect = higher value, AP2 beta2 appendage fragment, R879A mutant
[12] = yeast V-ATPase proton transport modulators, S. cerevisiae, pHLuorin, HTS validation (AID 504600; in the data active = response above about 15%;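 also: plate controls were DMSO for no effect and reference compound for full effect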); conditions: S. cerevisiae pHLuorin cytosolic pH, at 10 µM, stronger effect = higher value
[13] = system: anti-desmoglein-3 scFv antibody binding to human DSG3; assay: inhibitors of anti-DSG3 scFv binding to DSG3, pilot screen, biochemical, validation compound set, bead-based, flow cytometry (AID 588368;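 active = binding below the plate cutoff, the plate median minus 3 SD, with a reading above zero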;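 also: signal is the median channel fluorescence of bead-bound GFP antibody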); conditions: Protein G beads, DSG3-Fc, scFv-GFP binding, at 10 µM, stronger effect = lower value
[14] = inhibitors of fungal efflux pumps CDR1, CDR2, MDR1, pilot screen, validation compound set, multiplex, phenotypic (AID 588506;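 active = efflux inhibition above 0.42, the validation set average plus 4 SD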;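 also: Nile Red retained in cells so higher fluorescence means more efflux inhibition; 0 = negative control wells and 1 = enniatin B 25 µM full block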); conditions: S. cerevisiae pump-expressing triplex, Nile Red efflux flow cytometry; at 10 µM; stronger effect = higher value; the pumps come from Candida albicans
[15] = target: ATP-binding cassette sub-family B member 6 (Homo sapiens) (UniProt Q9NP58); assay: ABCB6 transporter inhibitors, pilot screen, K562-ABCB6 cells, flow cytometry, validation set (AID 588550;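 active = inhibition above the screen-wide mean plus 3 SD, about 51%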;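 also: 0% = DMSO wells and 100% = benzethonium chloride 70 µM positive control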); conditions: K562-ABCB6 porphyrin accumulation, 1 h, at 10 µM, stronger effect = higher value
[16] = promoters of myeloid differentiation in arrested cells, primary screen, cell-based, GFP/MAC1 double positive, flow cytometry, validation set (AID 588685;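 active = differentiation response of at least 50%, scaled between solvent and reference control, from cells with both markers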;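 also: compound exposure lasts four days before antibody staining and flow analysis; 0% = DMSO wells and 100% = 5 µM fulvestrant positive control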); conditions: ER-HoxA9 marrow cells, stronger effect = higher value, normalized: vehicle 0, fulvestrant 100

Chain of Beta-2 adrenergic receptor (Homo sapiens) (P07550 whole entry, looked up): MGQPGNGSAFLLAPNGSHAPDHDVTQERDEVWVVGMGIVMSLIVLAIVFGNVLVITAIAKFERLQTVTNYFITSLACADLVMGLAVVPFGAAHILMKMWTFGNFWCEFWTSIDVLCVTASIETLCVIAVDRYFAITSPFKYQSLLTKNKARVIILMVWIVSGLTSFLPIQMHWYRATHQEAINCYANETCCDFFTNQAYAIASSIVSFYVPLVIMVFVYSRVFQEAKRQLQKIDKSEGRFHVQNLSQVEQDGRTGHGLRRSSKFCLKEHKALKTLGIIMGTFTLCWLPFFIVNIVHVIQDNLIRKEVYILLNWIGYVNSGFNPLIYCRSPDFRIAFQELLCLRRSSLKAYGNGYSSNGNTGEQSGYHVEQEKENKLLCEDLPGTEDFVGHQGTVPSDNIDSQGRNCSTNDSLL
Chain of ATP-binding cassette sub-family B member 6 (Homo sapiens) (Q9NP58 whole entry, looked up): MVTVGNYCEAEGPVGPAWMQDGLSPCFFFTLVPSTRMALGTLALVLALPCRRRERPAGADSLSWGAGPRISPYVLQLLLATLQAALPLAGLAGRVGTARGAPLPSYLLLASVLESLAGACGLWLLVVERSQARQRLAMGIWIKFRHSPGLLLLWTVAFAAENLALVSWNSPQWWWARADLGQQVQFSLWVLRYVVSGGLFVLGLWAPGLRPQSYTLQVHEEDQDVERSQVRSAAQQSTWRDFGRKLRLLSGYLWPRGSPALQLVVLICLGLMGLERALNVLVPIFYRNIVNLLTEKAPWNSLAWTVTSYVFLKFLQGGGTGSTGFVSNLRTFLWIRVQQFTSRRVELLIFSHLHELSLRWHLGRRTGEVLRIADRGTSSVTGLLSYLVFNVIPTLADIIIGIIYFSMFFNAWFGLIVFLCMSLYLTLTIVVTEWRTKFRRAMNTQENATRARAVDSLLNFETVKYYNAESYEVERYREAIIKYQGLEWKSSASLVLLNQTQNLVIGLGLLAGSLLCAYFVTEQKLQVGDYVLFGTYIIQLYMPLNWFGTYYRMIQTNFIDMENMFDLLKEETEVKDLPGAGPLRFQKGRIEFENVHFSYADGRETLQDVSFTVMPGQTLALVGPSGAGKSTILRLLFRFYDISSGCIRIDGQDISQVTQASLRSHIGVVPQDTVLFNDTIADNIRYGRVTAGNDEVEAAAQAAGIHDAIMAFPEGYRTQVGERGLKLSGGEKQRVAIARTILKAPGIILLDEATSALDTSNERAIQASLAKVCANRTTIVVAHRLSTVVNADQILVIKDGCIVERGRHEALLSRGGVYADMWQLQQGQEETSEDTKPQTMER
Chain of Integrin beta-1 (Homo sapiens) + Integrin alpha-4 (Homo sapiens) (P05556 whole entry, looked up): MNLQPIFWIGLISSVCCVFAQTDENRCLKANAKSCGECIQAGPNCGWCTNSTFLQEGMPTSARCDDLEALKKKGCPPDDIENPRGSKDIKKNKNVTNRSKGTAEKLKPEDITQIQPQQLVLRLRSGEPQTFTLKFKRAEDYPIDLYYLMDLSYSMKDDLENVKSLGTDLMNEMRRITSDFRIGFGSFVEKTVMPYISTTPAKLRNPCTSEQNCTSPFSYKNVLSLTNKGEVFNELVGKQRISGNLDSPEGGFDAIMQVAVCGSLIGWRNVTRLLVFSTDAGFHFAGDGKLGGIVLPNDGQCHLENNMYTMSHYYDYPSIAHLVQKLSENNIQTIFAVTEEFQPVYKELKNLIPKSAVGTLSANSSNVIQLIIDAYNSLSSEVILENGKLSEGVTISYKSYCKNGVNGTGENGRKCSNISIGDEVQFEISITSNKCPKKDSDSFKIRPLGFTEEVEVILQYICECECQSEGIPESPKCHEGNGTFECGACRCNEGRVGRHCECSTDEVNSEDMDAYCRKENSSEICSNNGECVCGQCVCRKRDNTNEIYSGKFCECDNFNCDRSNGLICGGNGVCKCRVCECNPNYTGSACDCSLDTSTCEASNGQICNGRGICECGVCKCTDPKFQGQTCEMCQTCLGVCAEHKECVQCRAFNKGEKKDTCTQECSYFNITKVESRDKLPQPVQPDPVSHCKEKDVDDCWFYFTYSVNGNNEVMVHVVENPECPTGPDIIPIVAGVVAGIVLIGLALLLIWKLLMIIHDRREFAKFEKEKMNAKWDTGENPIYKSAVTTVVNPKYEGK
Chain of Integrin beta-1 (Homo sapiens) + Integrin alpha-4 (Homo sapiens) (P13612 whole entry, looked up): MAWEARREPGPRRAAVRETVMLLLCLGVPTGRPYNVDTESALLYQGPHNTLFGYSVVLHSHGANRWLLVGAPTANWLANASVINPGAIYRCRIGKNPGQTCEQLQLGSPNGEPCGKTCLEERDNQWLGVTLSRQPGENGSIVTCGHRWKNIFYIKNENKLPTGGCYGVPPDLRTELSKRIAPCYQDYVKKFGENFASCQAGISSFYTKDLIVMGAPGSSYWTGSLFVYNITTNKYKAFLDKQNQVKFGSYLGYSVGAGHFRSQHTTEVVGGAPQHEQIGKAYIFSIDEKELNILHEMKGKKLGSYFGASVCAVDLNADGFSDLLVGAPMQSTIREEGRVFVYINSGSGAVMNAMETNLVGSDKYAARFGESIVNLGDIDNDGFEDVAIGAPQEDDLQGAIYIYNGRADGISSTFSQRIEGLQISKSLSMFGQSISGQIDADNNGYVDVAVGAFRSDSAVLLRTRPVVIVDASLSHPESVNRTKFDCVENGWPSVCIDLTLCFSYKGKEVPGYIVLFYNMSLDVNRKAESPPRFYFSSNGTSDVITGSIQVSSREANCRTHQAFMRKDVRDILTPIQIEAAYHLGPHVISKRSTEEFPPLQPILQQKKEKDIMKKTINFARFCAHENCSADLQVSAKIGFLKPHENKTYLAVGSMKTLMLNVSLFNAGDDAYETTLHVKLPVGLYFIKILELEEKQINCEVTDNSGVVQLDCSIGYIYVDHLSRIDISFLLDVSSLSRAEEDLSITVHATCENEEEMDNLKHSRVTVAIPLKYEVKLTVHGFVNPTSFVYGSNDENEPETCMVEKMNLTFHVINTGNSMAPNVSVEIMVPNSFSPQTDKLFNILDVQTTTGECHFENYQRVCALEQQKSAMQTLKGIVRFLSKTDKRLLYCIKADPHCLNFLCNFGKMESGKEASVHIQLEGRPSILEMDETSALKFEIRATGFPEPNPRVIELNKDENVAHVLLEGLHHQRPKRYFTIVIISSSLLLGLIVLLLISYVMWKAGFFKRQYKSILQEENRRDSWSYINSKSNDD
Chain of Beta-adrenergic receptor kinase 1 (Homo sapiens) (P25098 whole entry, looked up): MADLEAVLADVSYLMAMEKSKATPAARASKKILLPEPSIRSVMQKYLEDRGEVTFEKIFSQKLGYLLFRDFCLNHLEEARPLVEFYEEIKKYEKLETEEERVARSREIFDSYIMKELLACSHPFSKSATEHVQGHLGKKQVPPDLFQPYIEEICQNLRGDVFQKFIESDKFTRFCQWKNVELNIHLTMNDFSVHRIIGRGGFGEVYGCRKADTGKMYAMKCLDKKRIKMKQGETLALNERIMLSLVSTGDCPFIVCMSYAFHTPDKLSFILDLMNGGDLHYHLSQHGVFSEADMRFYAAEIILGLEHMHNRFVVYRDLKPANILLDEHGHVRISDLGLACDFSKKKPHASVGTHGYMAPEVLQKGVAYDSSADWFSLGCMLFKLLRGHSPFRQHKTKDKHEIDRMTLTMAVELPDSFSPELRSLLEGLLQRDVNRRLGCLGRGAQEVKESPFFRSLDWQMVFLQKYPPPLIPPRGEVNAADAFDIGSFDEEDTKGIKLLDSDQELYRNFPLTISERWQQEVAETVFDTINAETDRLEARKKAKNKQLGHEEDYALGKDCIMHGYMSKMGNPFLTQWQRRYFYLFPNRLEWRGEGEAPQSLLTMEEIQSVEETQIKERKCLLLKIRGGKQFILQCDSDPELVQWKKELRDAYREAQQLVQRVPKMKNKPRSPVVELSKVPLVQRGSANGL
Chain of AP-2 complex subunit beta (Homo sapiens) (P63010 whole entry, looked up, the tested form may be a part, one chain of several): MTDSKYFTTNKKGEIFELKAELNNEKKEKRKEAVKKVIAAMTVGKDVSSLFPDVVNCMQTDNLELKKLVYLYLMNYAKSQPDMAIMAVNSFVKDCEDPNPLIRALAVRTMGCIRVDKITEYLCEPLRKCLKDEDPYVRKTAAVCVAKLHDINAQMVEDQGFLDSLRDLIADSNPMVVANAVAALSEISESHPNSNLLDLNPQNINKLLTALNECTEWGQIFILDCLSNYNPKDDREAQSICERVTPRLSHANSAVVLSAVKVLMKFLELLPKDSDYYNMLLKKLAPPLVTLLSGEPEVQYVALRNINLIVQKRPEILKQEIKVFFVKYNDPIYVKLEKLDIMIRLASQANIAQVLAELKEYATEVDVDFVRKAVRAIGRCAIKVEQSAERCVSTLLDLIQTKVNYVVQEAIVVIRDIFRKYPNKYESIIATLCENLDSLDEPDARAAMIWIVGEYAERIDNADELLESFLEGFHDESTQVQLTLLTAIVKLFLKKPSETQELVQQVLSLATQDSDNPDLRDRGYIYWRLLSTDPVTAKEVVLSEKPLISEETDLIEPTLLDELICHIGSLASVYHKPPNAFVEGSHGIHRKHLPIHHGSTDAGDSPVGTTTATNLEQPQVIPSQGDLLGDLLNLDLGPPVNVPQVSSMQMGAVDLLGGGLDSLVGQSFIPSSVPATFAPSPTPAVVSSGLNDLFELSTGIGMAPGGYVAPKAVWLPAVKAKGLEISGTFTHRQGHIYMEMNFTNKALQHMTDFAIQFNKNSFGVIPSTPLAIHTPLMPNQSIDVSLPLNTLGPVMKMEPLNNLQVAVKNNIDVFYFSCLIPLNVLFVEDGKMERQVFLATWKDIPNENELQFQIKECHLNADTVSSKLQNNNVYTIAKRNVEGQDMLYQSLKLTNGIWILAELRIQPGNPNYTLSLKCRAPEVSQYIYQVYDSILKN

| Structure (SMILES) | percent of DMSO control GFP [1] | GFP response vs DMSO [2] | percent response of DMSO control [3] | GFP response vs DMSO [4] | GFP response, % of DMSO [5] | double positive events [6] [%] | vesicle binding response [6] | inhibition [7] | superoxide response (% of plate) [8] | aptamer binding inhibition [9] | response [10] | inhibition [11] | response [12] | binding (% of control) [13] | efflux inhibition (fraction of control) [14] | inhibition [15] | differentiation response [16] |
| --- | --- | --- | --- | --- | --- | --- | --- | --- | --- | --- | --- | --- | --- | --- | --- | --- | --- |
| NNC(=O)c1cc(O)c(O)c(O)c1 | 105% (inactive) | 88.8% (inactive) | 114% (inactive) | 96% (inactive) | 106% (inactive) | 59 | 149% (inactive) | -1.49% (inactive) | 93.7% (inactive) | 4% (inactive) | -4.68% (inactive) | 12% (inactive) | 1.02% (inactive) | 91.2% (inactive) | -0.1 (inactive) | 5% (inactive) | -2.69% (inactive) |
| CC1(C)Cc2ccccc2-c2n[nH]c(=S)n21 | 99.1% (inactive) | 102% (inactive) | 101% (inactive) | 102% (inactive) | 104% (inactive) | 61.1 | 203% (inactive) | 9.63% (inactive) | 92.5% (inactive) | 2% (inactive) | -1.77% (inactive) | 56.7% (active) | -1.77% (inactive) | 97.2% (inactive) | 0.19 (inactive) | 11% (inactive) | -14.8% (inactive) |
| COc1ccc(CC(=O)Nc2cccc(C(=O)Nc3ccccc3C(=O)O)c2)cc1OC | 103% (inactive) | 102% (inactive) | 96.4% (inactive) | 103% (inactive) | 108% (inactive) | 61.5 | 181% (inactive) | 6.55% (inactive) | 108% (inactive) | 6% (inactive) | -21.7% (inactive) | -0.19% (inactive) | 2.28% (inactive) | 99.7% (inactive) | 0 (inactive) | 8% (inactive) | 26.5% (inactive) |
| O=C(NC(=S)Nc1nc(-c2ccccc2)cs1)c1ccco1 | 90.9% (inactive) | 132% (inactive) | 102% (inactive) | 85.3% (inactive) | 87.3% (inactive) | 55.7 | 164% (inactive) | 1.61% (inactive) | 110% (inactive) | 3% (inactive) | -23.9% (inactive) | 16.9% (inactive) | -1.38% (inactive) | 102% (inactive) | 0.12 (inactive) | 7% (inactive) | 5.73% (inactive) |
| Fc1ccc(-n2cc(CNCCc3ccccn3)c(-c3ccccc3Cl)n2)cc1 | 106% (inactive) | 102% (inactive) | 97.7% (inactive) | 106% (inactive) | 107% (inactive) | 63.8 | 91.8% (inactive) | 15.9% (inactive) | 98.4% (inactive) | -3% (inactive) | -23.3% (inactive) | 1.4% (inactive) | -7.11% (inactive) | 110% (inactive) | -0.17 (inactive) | -2% (inactive) | -7.94% (inactive) |
| Cc1cc(C(=O)Nc2ccccc2C(=O)N2CCCCC2)ccc1[N+](=O)[O-] | 98.4% (inactive) | 103% (inactive) | 86.7% (inactive) | 114% (inactive) | 103% (inactive) | 62.3 | 168% (inactive) | -7.08% (inactive) | 124% (inactive) | 1% (inactive) | -23.4% (inactive) | 19.6% (inactive) | -4.47% (inactive) | 108% (inactive) | -0.04 (inactive) | 8% (inactive) | -8.93% (inactive) |
| CN1CCCN(C(c2ccccc2)c2ccc(Cl)cc2)CC1 (stereo not given) | 97.1% (inactive) | 102% (inactive) | 103% (inactive) | 123% (inactive) | 120% (inactive) | 54.6 | 171% (inactive) | 39.8% (inactive) | 107% (inactive) | -14% (inactive) | 29.3% (inactive) | -13.9% (inactive) | -5.79% (inactive) | 107% (inactive) | 0.04 (inactive) | 2% (inactive) | -7.94% (inactive) |
| COc1cc(C=NCC2OCCc3ccccc32)cc(OC)c1 (stereo not given) | 99% (inactive) | 105% (inactive) | 95.8% (inactive) | 117% (inactive) | 100% (inactive) | 57.8 | 136% (inactive) | -1.79% (inactive) | 101% (inactive) | 4% (inactive) | 4.4% (inactive) | 17.8% (inactive) | 1.44% (inactive) | 103% (inactive) | -0.46 (inactive) | -47% (inactive) | -7.2% (inactive) |
| O=C(O)/C=C/c1cnc[nH]1 | 104% (inactive) | 108% (inactive) | 106% (inactive) | 101% (inactive) | 112% (inactive) | 59.9 | 93.5% (inactive) | 2.93% (inactive) | 98.6% (inactive) | -2% (inactive) | -4.55% (inactive) | -0.6% (inactive) | -0.43% (inactive) | 103% (inactive) | 0.755 (active) | 10% (inactive) | -13.3% (inactive) |
| COc1cc(C(=O)CCN2CCC(c3ccccc3)C2)cc(OC)c1OC (stereo not given) | 108% (inactive) | 97.7% (inactive) | 110% (inactive) | 95.9% (inactive) | 105% (inactive) | 57.9 | 131% (inactive) | 1.59% (inactive) | 117% (inactive) | 2% (inactive) | 2% (inactive) | 4.79% (inactive) | -0.17% (inactive) | 100% (inactive) | 0.1 (inactive) | 0% (inactive) | -10.4% (inactive) |
